Test results published in PubChem BioAssay (NCI).
About 83,000 compounds went through this panel and 20% of them were active in at least one assay; those are over-represented in the sample as a whole.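 Note: values are percent growth. 100 is the growth of untreated cells, values between 100 and 0 indicate rising inhibition; between -100 and 0 indicates cell death.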 A number with no mark means an inactive call. Calls of active or inactive are those of the source. The calls were made as follows: active = growth percent below 10; inactive = the rest.

System: HL-60(TB) leukemia
Experiment: NCI-60 one-dose screen, 48 h (100 = growth as untreated, 0 = no growth, -100 = all killed)
Settings: 10 µM unless noted

Structure (SMILES)	growth
Cc1ccc(-c2cc(C(=O)Nc3ccc(S(=O)(=O)N4CCCCC4)cc3)[nH]n2)c(O)c1	48.7%
COc1ccc(-c2nc3ccc(C)cc3c3c2c(=O)n(C)c(=O)n3C)cc1OC	98.1%
O=C(OCCCCOC(=O)n1cnc2ccccc21)n1cnc2ccccc21	104%
O=C(Nc1cccnc1Nc1ccc(Cl)cc1)c1cn(Cc2cccc(Oc3ccccc3)c2)nn1	12.9%
COc1cccc2c1O/C(=C\c1ncc([N+](=O)[O-])n1C)C2=O	-14.8% (active)
N#Cc1ccc(O)c(C2=NCC(c3ccc(-c4ccccc4)cc3)O2)c1 (stereo not given)	-17.3% (active)
CCOC(=O)c1cc(C(=O)c2cc(OC)c(OC)c(OC)c2)n2ccc(-c3cc[n+](CC(=O)c4cc(OC)c(OC)c(OC)c4)cc3)cc12	32.9%
NS(=O)(=O)c1ccc(Nc2nc3n[nH]c(Nc4ccccc4)c3c(=O)[nH]2)cc1	101%
COC(=O)[C@]12CC[C@@H](C)[C@H](C)[C@@H]1C1=CC[C@@H]3[C@@]4(C)C[C@@H](O)OC[C@](C)(C=O)C4C(=O)C[C@@]3(C)[C@]1(C)CC2 (stereo not given in full)	-13.3% (active)
O=C1Nc2ccc(Br)cc2C12CC(c1ccccc1)=NN2 (stereo not given)	-4.96% (active)
CCOC(=O)Cn1nnc(-c2ccc(OCc3ccccc3F)cc2)n1	102%
COc1cc(-c2nc(-c3nc4ccc(Cl)cc4[nH]3)cc3c2[nH]c2ccccc23)cc(OC)c1OC	68.7%
CCOC(=O)/C(=C/c1ccccc1)C(=O)c1ccccc1	34.5%
CCOc1c(Br)cc(C2C(C(=O)OC)=CN(C)C=C2C(=O)OC)cc1OC	35.5%
COC(=O)c1oc2c(C(C)=O)c(OCCCN(C)C)ccc2c1C	75.3%
C=CCC(CCC(CC=C)C(=O)OCC)C(=O)OCC (stereo not given)	99.8%
O=S(=O)(NCCCNc1nccc(-c2c(-c3cccc(F)c3)nc3occn23)n1)c1ccc(F)cc1	5.83% (active)
O=S(=O)(Nc1ccc2ccccc2c1)N1CCCCC1	85.1%
CC(=O)c1ccc(Nc2nc(Cl)nc(Oc3c(Cl)cccc3Cl)n2)cc1	97.8%
CCOC(=O)CC1CSC(N/N=C/c2ccc(O)cc2)=N1 (stereo not given)	97.6%

Structure (SMILES)	growth
COc1ccc(CNc2c3ccccc3nc3ccccc23)cc1F	12.9%
COc1ccc(/C=C2\N=C3Sc4cc(Cl)ccc4C(=O)N3C2=O)cc1	92.4%
CN(Cc1cnc2nc(N)nc(N)c2n1)c1ccc(C(=O)N[C@@H](CCc2nn[nH]n2)c2nn[nH]n2)cc1	31.9%
O=C(/C=C/c1ccccc1Br)c1cccc(OCCCCOc2cccc(C(=O)/C=C/c3ccccc3Br)c2)c1	92%
CCN(CC)CCCCNc1c2ccc(Cl)cc2nc2ccc(OC)cc12	-34.8% (active)
CC1=C(C(=O)OCC2CCN(C(=O)OC(C)(C)C)CC2)[C@H](c2cccc(Br)c2)C2=C(CC(C)(C)CC2=O)N1	-17.1% (active)
CC(CNc1nc(Nc2ccc(Cl)c(Cl)c2)nc(C(Cl)(Cl)Cl)n1)N(C)C (stereo not given)	-21% (active)
NCCCNc1nc2ccccc2c2c(=O)c3cc(Cl)ccc3sc12	-56.8% (active)
CCN1C(=O)N(CC)C2C1NN=c1s/c(=C\c3cc4ccccc4[nH]3)c(=O)n12 (stereo not given)	-62% (active)
Nc1nc(Nc2ccccc2)c(C=Nc2ccccc2)c(=O)[nH]1	98.9%
NC(N)=N/N=C/c1ccc(Br)cc1	-0.0458% (active)
Cn1c(=O)c2[nH]c(SC/C(=N/O)c3ccc(Br)cc3)nc2n(C)c1=O	99.5%
COC(=O)[C@]12CC[C@@H](C)[C@H](C)[C@@H]1C1=CC(=O)[C@@H]3[C@@]4(C)C[C@@H](O)[C@H](O)[C@@]5(C)COC(=C45)C[C@@]3(C)[C@]1(C)CC2	41.9%
COc1ccc(CNC(=O)c2c(C)n([O-])c3ccccc3[n+]2=O)cc1	101%
C/C(=N/NC(=O)c1sc(=S)n(C)c1N)c1cc2cc(Cl)ccc2o1	113%
Clc1cc(Cl)cc(Nc2ccc3c(OCCCN4CCOCC4)cccc3n2)c1	50.5%
COc1ccc(C2C3=C(COC3=O)N(CCO)c3cc4c(cc32)CCC4)cc1OC (stereo not given)	0.0588% (active)
Nc1ncnc2c1N=C(c1ccc3c(c1)OCO3)CC(c1ccc(Cl)cc1)N2 (stereo not given)	88.1%
Cc1ccc(-c2nc(SCC(=O)c3ccc(C#N)cc3)[nH]c(=O)c2C#N)cc1	94.2%
Cc1nc(-c2ccccc2)cc2c(O)c(C(=O)N/N=C/Cc3ccccc3)[nH]c(=O)c12	76.8%
